Source: ChEMBL document CHEMBL3988442, “University of Dundee, Small-Polar-MMV Screening Library” (2021)
For some assays here: Measured potencies and affinities stand elsewhere.

What was measured:
Parameters in all cases: scale not given: direction of the effect not stated beside the values
[1] = biological target: Protein translocase subunit SecA (Escherichia coli (strain K12)) (UniProt P10408); experiment: Assay to Identify E. coli SecA ATPase Inhibitors; format: functional; details: 30 µM
[2] = biological target: T1, Ubiquitin-activating enzyme e1, putative (Leishmania donovani (strain BPK282A1)) (UniProt E9BSI1); experiment: Leishmania donovani Ubiquitin Activating Enzyme (LdE1); format: functional; details: 30 µM
T1 sequence (whole entry): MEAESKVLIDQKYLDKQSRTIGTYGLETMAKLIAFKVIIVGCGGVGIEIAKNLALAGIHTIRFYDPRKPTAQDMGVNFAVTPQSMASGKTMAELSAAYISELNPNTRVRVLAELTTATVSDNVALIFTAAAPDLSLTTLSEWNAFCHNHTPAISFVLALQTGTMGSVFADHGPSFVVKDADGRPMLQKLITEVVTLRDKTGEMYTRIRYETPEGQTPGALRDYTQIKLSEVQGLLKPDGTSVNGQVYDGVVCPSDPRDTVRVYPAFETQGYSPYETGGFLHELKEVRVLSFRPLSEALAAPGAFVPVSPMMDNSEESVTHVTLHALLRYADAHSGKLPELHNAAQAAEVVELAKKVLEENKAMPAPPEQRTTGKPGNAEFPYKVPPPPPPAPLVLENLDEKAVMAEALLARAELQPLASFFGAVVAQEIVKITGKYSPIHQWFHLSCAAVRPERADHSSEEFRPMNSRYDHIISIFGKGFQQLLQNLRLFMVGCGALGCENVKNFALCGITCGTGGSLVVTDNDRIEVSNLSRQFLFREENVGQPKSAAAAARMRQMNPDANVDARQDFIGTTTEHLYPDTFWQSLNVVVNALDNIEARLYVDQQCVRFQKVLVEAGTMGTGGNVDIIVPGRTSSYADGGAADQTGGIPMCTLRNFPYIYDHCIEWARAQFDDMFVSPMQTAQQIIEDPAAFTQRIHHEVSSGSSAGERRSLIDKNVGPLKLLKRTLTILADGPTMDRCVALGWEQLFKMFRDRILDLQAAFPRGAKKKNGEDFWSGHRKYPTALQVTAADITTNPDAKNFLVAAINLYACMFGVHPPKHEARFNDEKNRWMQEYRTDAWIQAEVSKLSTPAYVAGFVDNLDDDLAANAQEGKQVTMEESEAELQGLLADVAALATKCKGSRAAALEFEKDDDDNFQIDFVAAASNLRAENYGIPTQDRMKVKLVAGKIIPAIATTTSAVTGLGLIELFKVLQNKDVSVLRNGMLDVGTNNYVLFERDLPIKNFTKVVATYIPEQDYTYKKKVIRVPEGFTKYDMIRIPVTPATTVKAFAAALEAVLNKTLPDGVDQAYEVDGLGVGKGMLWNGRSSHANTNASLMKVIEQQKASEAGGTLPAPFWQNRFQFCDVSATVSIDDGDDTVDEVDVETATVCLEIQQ

[3] = biological target: Sialic acid-binding Ig-like lectin 9 (Homo sapiens) (UniProt Q9Y336); experiment: Hs-Siglec9 ALPHAscreen SOP 20170721; details: 10 µM
Trypanosoma cruzi = experiment: Trypanosoma cruzi phosphomannomutase and mannose-1-phosphate guanylyltransferase assay; format: functional; details: 10 µM
[4] = biological target: T2, Arginase-2, mitochondrial (Homo sapiens) (UniProt P78540); experiment: in vitro enzyme assay to detect the production of urea directly proportional to the activity of Arginase II; format: functional; details: 33.3 µM; note: in the data most compounds retested in dose-response had high values
T2 sequence (whole entry): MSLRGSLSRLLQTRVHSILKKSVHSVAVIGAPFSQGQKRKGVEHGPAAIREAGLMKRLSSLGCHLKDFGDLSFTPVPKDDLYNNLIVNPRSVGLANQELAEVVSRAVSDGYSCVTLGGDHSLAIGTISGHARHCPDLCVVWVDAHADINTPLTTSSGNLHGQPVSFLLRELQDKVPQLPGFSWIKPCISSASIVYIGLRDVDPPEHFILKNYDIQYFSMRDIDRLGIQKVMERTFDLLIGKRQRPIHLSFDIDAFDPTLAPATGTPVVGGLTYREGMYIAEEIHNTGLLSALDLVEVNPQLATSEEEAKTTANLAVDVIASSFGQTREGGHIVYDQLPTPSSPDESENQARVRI

[5] = biological target: T3, Proteasome subunit beta (Trypanosoma cruzi) (UniProt O96673); experiment: Trypanosoma cruzi proteasome chymotrypsin-like activity (TcProtChymo) assay.; note: in the data most compounds retested in dose-response had high values; format: functional; details: 9.37 µM
T3 sequence (whole entry): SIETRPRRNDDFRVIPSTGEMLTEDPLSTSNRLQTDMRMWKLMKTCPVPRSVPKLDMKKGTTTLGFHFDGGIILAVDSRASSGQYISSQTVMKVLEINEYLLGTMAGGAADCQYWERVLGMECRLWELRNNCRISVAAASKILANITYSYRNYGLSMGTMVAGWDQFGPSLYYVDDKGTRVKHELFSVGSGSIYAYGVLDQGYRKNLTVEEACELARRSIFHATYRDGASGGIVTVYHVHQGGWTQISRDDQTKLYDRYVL

Homo sapiens = species on record: Homo sapiens; experiment: To identify inhibition of the IFN signalling (Jak-Stat) pathway via expression of an eGFP reporter gene under the control of an IFN-stimulated response element (ISRE) containing MxA promoter.; format: functional; details: 30 µM
[6] = biological target: T4, Tyrosyl-tRNA synthetase, putative (Trypanosoma cruzi (strain CL Brener)) (UniProt Q4DSP6); experiment: Trypanosoma cruzi tyrosyl tRNA synthetase (TcYRS) _High Tyrosine SOP; format: functional; details: 30 µM; note: in the data most compounds retested in dose-response had high values
T4 sequence (whole entry): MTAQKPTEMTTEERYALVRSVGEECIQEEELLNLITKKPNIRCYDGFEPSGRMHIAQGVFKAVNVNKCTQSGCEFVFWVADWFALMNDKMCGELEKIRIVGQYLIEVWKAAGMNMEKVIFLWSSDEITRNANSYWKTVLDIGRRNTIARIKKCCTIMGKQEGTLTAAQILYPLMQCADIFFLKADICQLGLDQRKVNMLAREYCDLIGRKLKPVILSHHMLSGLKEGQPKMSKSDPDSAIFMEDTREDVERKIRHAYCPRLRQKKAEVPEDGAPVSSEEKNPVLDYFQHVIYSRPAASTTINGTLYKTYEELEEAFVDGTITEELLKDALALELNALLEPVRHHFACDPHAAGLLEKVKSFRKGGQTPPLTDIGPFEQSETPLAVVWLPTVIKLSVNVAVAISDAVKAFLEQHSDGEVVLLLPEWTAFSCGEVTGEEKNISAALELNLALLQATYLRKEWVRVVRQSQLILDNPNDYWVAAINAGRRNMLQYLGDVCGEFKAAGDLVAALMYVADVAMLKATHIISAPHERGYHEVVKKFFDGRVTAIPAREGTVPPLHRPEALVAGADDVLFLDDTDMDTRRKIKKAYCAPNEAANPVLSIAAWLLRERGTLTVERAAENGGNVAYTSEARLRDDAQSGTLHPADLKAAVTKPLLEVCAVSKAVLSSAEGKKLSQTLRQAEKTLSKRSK

[7] = biological target: T4, Tyrosyl-tRNA synthetase, putative (Trypanosoma cruzi (strain CL Brener)); experiment: Trypanosoma cruzi tyrosyl tRNA synthetase (TcYRS) SOP; format: functional; details: 30 µM
[8] = biological target: Chromo domain-containing protein 1 (Saccharomyces cerevisiae (strain ATCC 204508 / S288c) (Baker's yeast)) (UniProt P32657); experiment: ScCHD-1 Enzyme Inhibition Assay; format: functional; details: 30 µM; note: in the data most compounds retested in dose-response had high values
Sequence of Chromo domain-containing protein 1 (Saccharomyces cerevisiae (strain ATCC 204508 / S288c) (Baker's yeast)) (P32657 whole entry, the tested form may be a part): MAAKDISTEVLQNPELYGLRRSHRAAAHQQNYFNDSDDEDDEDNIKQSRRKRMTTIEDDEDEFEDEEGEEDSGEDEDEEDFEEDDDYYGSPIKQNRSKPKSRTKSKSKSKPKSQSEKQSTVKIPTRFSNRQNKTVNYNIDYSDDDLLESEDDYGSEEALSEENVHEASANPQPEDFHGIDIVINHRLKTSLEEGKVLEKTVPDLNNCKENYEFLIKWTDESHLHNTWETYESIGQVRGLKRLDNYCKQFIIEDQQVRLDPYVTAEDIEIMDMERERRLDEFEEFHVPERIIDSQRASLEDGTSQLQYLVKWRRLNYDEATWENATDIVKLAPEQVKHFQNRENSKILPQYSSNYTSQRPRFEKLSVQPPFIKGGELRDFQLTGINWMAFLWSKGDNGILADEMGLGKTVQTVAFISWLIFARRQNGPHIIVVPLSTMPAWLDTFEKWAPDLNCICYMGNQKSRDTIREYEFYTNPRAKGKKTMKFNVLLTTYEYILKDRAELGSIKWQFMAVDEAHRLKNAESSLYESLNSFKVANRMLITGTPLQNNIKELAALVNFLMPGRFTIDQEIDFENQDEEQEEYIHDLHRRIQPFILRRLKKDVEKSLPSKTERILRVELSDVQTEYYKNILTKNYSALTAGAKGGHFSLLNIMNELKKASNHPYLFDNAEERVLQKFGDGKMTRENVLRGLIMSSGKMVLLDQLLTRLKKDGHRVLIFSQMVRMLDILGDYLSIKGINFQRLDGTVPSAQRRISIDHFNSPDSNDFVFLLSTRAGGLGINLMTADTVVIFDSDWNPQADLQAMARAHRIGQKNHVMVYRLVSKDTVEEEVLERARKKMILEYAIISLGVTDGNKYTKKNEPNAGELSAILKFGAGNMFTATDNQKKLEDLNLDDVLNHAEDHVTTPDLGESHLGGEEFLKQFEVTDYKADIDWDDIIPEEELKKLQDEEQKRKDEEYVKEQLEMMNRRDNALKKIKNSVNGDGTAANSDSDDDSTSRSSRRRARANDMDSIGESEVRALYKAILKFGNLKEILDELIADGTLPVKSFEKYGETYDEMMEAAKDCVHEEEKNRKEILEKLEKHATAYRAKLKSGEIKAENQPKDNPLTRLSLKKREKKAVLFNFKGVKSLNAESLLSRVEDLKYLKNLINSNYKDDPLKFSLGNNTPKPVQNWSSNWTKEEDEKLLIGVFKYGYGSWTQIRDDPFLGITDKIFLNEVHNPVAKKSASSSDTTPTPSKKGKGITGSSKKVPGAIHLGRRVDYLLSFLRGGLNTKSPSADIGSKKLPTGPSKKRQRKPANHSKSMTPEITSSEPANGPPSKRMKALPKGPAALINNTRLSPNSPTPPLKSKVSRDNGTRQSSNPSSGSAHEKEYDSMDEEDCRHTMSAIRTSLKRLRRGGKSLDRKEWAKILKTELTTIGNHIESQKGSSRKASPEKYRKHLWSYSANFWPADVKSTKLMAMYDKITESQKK

Sequence of Sialic acid-binding Ig-like lectin 9 (Homo sapiens) (Q9Y336 whole entry): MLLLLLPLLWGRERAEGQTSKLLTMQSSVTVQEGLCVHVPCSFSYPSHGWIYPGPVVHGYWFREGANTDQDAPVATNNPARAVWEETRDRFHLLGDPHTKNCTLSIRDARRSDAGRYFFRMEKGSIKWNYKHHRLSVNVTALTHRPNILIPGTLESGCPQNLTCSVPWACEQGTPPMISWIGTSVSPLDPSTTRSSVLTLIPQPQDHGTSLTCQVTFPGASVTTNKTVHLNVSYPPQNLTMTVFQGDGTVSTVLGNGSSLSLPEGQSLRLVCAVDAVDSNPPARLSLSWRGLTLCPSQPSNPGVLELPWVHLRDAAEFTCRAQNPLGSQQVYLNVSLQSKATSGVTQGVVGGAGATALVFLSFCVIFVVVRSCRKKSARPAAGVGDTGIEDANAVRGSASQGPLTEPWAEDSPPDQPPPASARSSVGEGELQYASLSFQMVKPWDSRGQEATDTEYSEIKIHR
Sequence of Protein translocase subunit SecA (Escherichia coli (strain K12)) (P10408 whole entry): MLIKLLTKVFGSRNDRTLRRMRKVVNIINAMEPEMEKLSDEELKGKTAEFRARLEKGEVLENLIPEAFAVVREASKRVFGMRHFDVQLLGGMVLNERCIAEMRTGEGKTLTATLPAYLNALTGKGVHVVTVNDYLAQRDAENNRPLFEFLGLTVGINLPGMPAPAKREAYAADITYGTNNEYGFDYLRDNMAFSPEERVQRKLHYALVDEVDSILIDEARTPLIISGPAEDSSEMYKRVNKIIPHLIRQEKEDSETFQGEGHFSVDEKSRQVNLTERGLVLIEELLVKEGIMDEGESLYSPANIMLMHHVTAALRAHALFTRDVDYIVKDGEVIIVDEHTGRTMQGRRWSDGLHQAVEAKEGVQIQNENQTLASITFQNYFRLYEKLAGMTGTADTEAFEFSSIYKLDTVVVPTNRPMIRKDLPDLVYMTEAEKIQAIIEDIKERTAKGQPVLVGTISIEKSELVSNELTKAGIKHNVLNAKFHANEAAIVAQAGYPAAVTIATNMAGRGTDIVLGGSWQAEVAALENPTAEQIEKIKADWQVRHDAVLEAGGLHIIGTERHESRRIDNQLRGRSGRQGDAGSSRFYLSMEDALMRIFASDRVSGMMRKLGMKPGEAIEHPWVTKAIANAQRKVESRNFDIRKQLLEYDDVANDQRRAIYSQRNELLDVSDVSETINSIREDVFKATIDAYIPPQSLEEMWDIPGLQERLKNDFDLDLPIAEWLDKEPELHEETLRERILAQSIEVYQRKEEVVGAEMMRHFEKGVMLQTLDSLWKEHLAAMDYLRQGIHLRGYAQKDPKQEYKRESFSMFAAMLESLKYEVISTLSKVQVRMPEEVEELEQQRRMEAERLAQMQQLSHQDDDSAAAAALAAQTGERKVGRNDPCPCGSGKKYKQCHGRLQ

| Compound | Percent Effect [1] [%] | Percent Effect [2] [%] | Percent Effect [3] [%] | Percent Effect (Trypanosoma cruzi) [%] | Percent Effect [4] [%] | Percent Effect [5] [%] | Percent Effect (Homo sapiens) [%] | Percent Effect [6] [%] | Percent Effect [7] [%] | Percent Effect [8] [%] |
| --- | --- | --- | --- | --- | --- | --- | --- | --- | --- | --- |
| Cc1ccc(NC2CCN(C(=O)c3n[nH]c4ccccc34)CC2)nn1 | -2.85 | 5.33 | 0.786 | -5.62 | 3.55 | -2.29 | 12.2 | 3.68 | 5.13 | -6.5 |
| CCc1ncc(C(=O)N2CCOCC2c2c(C)n[nH]c2C)s1 (stereo not given) | -0.434 | 10.3 | -1.82 | 7.23 | 0.41 | 1.11 | -6.48 | -0.478 | 8.43 | -1.09 |
| COc1ccc(C(N)c2cccc(S(C)(=O)=O)c2)cc1 (stereo not given) | -6.1 | 18.7 | 7.33 | 2.41 | -6.65 | 4.83 | 9.08 | 4.74 | 15.4 | -12.4 |
| COc1ccccc1CCN(C)C(=O)NC(C)c1nncn1C (stereo not given) | -6.85 | 10.7 | 12.9 | -1.21 | 0 | 16.2 | -2.26 | 2.63 | 5.13 | -8.54 |
| CC1(C)OCC(CNC(=O)c2cnn(-c3cc(Cl)ccc3Cl)c2N)O1 (stereo not given) | 3.78 | 9.33 | -9.42 | -1.97 | 3.98 | 17.1 | 11.8 | 0 | 7.5 | -20.1 |
| O=c1cccnn1CC1CN(Cc2ccsc2)Cc2nccn2C1 (stereo not given) | -8.45 | -40.3 | 11 | -1.66 | 3.64 | 8.91 | -4.15 | 14.2 | 15.4 | 4.94 |
| O=C1C[C@H]2[C@@H](CCN2C(=O)Cc2cccs2)N1Cc1cccnc1 | -6.6 | 9.09 | -0.0705 | -1.31 | -4.11 | 13.7 | 8.33 | 6.76 | 7.5 | -3.4 |
| Cn1cccc1-c1cc(C(=O)N2CCCC2c2cccnc2)[nH]n1 (stereo not given) | -6.61 | 18.9 | 15.5 | 5.72 | 5.94 | 16.6 | 5.26 | 4.79 | 17.1 | -2.92 |
| CS(=O)(=O)NCC1CCCN(C(=O)COCC(F)(F)F)C1 (stereo not given) | -0.972 | 15.4 | 0.69 | 0.845 | 2.87 | 6.57 | 9.12 | 2.39 | 22.9 | -7.07 |
| O=C(NCC(=O)N1CCCCC1)c1ccoc1 | 2.38 | 13 | 0.0749 | -7.46 | 2.25 | 17.2 | 18.2 | 4.9 | 18.8 | -8.97 |
| c1ccc(Cn2ccnc2CN2CCCC2c2noc(C3CC3)n2)cc1 (stereo not given) | 2.82 | 5.33 | -7.23 | -5.22 | 1.77 | 19.1 | 15.7 | 7.89 | 10.3 | -12.1 |
| CC[C@@H]1N(Cc2ccsc2)CCC[C@]12CCC(=O)N2CCOC | -4.26 | 19.5 | -1.28 | -3.19 | 4.11 | 10.9 | -2.54 | 7.73 | 7.5 | -3.65 |
| CC(C)=CCN1CCC(c2nccn2Cc2cscn2)CC1 | -6.89 | 5.41 | 7.33 | 9.8 | -5.94 | 9.07 | -16 | 6.92 | 14.6 | -4.64 |
| Cc1cccc(CN2C(=O)CCC23CCN(Cc2cccn2C)CC3)n1 | -2.82 | 27.3 | -0.409 | -0.75 | 0.457 | 16.9 | 23.5 | 9.66 | 22.5 | -11.1 |
| COc1cc(C)nc(N2CCN(C(=O)CN(C)C3CC3)CC2)n1 | -5.5 | 7.69 | -4.33 | -3.1 | -1.23 | 2.99 | 28.9 | -1.44 | 8.43 | 0.147 |
| COc1cccc(CNc2cnn(C)c(=O)c2Cl)c1 | -6.48 | 0 | 3.58 | -1.21 | 6.65 | 3.48 | 55.5 | 2.63 | 5.13 | -5.75 |
| O=c1cc(Cn2cncn2)nc2n1CCCN(CC1CC1)C2 | -4.98 | 11.7 | -1.33 | 1.27 | -1.22 | 9.09 | -6.93 | 3.68 | 5.13 | -4.01 |
| CNC(=O)CN1CCCC12CCN(C(=O)c1ccc(F)cc1)CC2 | -1.29 | 1.3 | -0.371 | -6.75 | 3.2 | 8.33 | 22.8 | -0.966 | -5 | -4.71 |
| CCc1ccc(O)c(C(=O)NC2CCN(C(=O)OC)CC2)c1 | 0.0182 | 15.4 | -8.93 | -4.79 | 4.51 | 5.89 | 36.6 | 5.26 | 13.2 | -4.89 |
| Cn1cc(CN2CCCN(C(=O)c3cc[nH]n3)CC2)cn1 | -1.81 | 5.13 | -4.2 | 4.22 | -0.41 | -6.57 | 23.7 | 0.478 | 13.2 | -1.64 |
| CCN1CCN(C(=O)NCCOc2ccc3c(c2)OCO3)CC1 | -3.49 | 20.8 | 7.69 | -3.92 | 1.84 | 12.6 | -5.27 | 2.94 | 16.5 | -6.7 |
| CCc1noc(C(C)N2CCC(N3CCCC3)CC2)n1 (stereo not given) | -9.65 | 16 | 8.32 | 5.02 | -5.76 | 7.38 | -3.75 | 5.79 | 12.8 | -10.6 |
| CCc1cc(C(F)(F)F)c2c(C)nn(CC(=O)O)c2n1 | 2.1 | 9.33 | -6.26 | -4.14 | 9.29 | 11 | 15.7 | 1.06 | 10 | -20.4 |
